GC-A act: GC-A stimulated cGMP production enhancers – HEK293 GC-A cells, cGMP TR-FRET, EC30 ANP, primary screen | Atrial natriuretic peptide receptor 1 (Homo sapiens), P16066 | 0% at EC30 ANP, 100% saturating ANP | activation, % at 10 µM | hit rate 0.14% among 370,000; in the data active = activation above about 40%
PLC-gamma1 inh: PLC-gamma1 enzyme inhibitors, primary screen, biochemical, fluorescence, purified enzyme | 1-phosphatidylinositol 4,5-bisphosphate phosphodiesterase gamma-1 (Homo sapiens), P19174 | fluorogenic substrate | inhibition, % at 12.2 µM | hit rate 0.84% among 370,000; in the data active = inhibition above about 9.5%
PfM18AAP inh-1: PfM18AAP inhibitors, malaria aminopeptidase, primary screen, biochemical, QFRET, recombinant enzyme. M18 aspartyl aminopeptidase (Plasmodium falciparum 3D7). H-Glu-NHMec fluorogenic cleavage. inhibition, % at 7.35 µM. hit rate 1.2% among 290,000. AID 1822, 2009;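 active = inhibition above the campaign mean inhibition over all tested compounds plus 3 SD, cut at about 28% in these data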
PLC-beta3 inh: human PLC-beta3 inhibitors, primary screen, biochemical, fluorescence; 1-phosphatidylinositol 4,5-bisphosphate phosphodiesterase beta-3 (Homo sapiens), Q01970; Purified PLC-beta3, fluorogenic substrate; inhibition, % at 12.2 µM; hit rate 0.18% among 370,000; AID 720704, 2013; in the data active = inhibition above about 11%
Rce1 inhib: yeast Rce1p protease inhibitors, primary screen, biochemical, fluorescence, cell-free homogeneous; yeast membranes, quenched prenylated peptide cleavage fluorescence; CAAX prenyl protease 2 (Saccharomyces cerevisiae (strain ATCC 204508 / S288c)), Q03530; hit rate 0.27% among 290,000; calls only;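 active = fall in fluorescence gain of 50% or more versus controls, with final raw signal at or below 3038400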
Target sequence (Q03530 whole entry, looked up): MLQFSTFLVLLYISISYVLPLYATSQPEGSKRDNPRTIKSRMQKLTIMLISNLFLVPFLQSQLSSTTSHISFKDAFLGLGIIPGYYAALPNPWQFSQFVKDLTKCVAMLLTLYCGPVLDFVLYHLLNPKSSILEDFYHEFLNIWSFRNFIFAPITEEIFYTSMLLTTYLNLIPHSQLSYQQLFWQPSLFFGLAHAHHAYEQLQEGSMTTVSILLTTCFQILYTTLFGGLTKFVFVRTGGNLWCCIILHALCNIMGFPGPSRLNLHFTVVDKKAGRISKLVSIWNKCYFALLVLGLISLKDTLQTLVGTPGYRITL
GC-B act: human GC-B receptor activators, primary screen, HEK293 GC-B cells, cGMP TR-FRET, EC30 CNP | 0% at EC30 CNP, 100% saturating CNP | AID 1920062, 2024 | Atrial natriuretic peptide receptor 2 (Homo sapiens), P20594 | activation, % at 10 µM | hit rate 0.11% among 370,000;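 active = activation at 10 µM reaching about 35% in either raw or pattern-adjusted values, limit read from the data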
PfM18AAP inh-2: PfM18AAP inhibitors, malaria aminopeptidase, confirmation, biochemical, QFRET, recombinant enzyme, triplicate; H-Glu-NHMec fluorogenic cleavage; shares compounds with PfM18AAP inh-1; AID 2170, 2009; hit rate 28% among 2,400; inhibition, % at 7.35 µM;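 active = mean inhibition over replicate wells above the hit cutoff set for the earlier primary screen, cut at about 29% in these data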
CTSL1 counter: cathepsin L1 inhibitors, retest, confirmation, counter-screen for PFM18AAP inhibitor project, biochemical, QFRET, triplicate; inhibition, % at 5.96 µM; 2,400 tested, under 10 active; purified cathepsin L1, Z-Leu-Arg-MCA fluorescence; shares compounds with PfM18AAP inh-1; AID 2178, 2009;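 active = average inhibition across replicates above the hit cutoff set in the earlier primary screen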
Target sequence (P07711 whole entry, looked up): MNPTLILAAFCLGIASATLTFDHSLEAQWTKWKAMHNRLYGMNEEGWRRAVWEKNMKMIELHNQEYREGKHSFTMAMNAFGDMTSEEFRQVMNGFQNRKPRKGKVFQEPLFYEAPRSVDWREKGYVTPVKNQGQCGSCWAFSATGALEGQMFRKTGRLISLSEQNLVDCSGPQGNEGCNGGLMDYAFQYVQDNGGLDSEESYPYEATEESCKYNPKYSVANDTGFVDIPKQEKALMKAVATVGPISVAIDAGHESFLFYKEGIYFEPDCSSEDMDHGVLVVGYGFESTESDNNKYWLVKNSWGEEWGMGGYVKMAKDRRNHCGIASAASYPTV
Numbers stand for hits; – = inactive; · = not tested or not shown. The list is not random: actives were taken first. Their share in the collection is about 2.2%.

SMILES	GC-A act	PLC-gamma1 inh	PfM18AAP inh-1	PLC-beta3 inh	Rce1 inhib	GC-B act	PfM18AAP inh-2	CTSL1 counter
Cc1nn(CCC(=O)NNC(=O)Nc2ccccc2)c(C)c1[N+](=O)[O-]	–	–	·	–	·	–	·	·
O=C1/C(=C/c2cccnc2)SC(=S)N1c1ccccc1	–	–	–	–	–	–	·	·
CCC(c1nnc(SCC(=O)Nc2nnc(-c3ccccc3)o2)o1)N(C)C (stereo not given)	–	–	69	–	–	–	35	–
COc1cc2ccc(=O)oc2c(O)c1OCC=C(C)C	–	–	40	–	–	–	–	–
CN(C)c1ccnc2sc(C(=O)c3ccc(Br)cc3)c(N)c12	–	–	–	–	–	–	·	·
Oc1ccc(CCNc2c3ccccc3nc3ccccc23)cc1O	–	–	74	–	–	–	64	–
C=CCN1C(=O)[C@@H](CC(=O)NCCc2ccccc2OC)[C@]2(C(=O)OCC)CCCCC/C=C/12	–	–	·	–	·	–	·	·
C[C@@H]1CCN(C2CC2)S(=O)(=O)c2c(cccc2N2CC[C@@H](O)C2)O1	–	–	·	–	·	–	·	·
COc1cccc(C(=O)/C=C/Nc2cc(C)ccc2O)c1	–	–	68	–	–	–	–	–
O=S(=O)(NCc1cn(Cc2ccccc2)nn1)c1ccccc1Br	–	–	·	–	·	–	·	·
CCCCCCCCN1CCS(=O)(=O)N(Cc2ccc(C(F)(F)F)cc2)C(C(=O)OC)C1 (stereo not given)	–	–	·	–	·	–	·	·
O=C(NNc1cccc(Cl)n1)c1ccc(Cl)cc1Cl	–	–	–	–	–	–	·	·
NNc1nc2ccccc2c(=O)n1Cc1ccccc1	–	–	54.2	–	–	–	38.6	–
COc1ccc(OCCOc2ccc(S(=O)(=O)N3CCCC3)cc2[N+](=O)[O-])cc1	–	–	·	–	·	–	·	·
Cc1cc(C)c2c(=O)n(CC(=O)N3CCC(N4CCCCC4)CC3)sc2n1	–	–	42.9	–	–	–	–	–
NS(=O)(=O)c1ccc(CNC(=S)Nc2ccc(F)c(Cl)c2)cc1	–	–	–	–	–	–	·	·
CCOc1ccccc1NC(=O)Nc1ccon1	–	–	–	–	–	–	·	·
CC(=O)CC[C@@H]1CC[C@]2(CCCN(C(=O)c3ccno3)C2)O1	–	–	·	–	·	–	·	·
CCC(C)(C)c1ccc(OCCCC[n+]2ccc(C)cc2)c(C(C)(C)CC)c1	–	–	–	–	–	–	·	·
CC(C)(C)OC(=O)/C=C/[C@H](CCCCl)Sc1ccc(C(C)(C)C)cc1	–	–	·	–	·	–	·	·
O=S(=O)(NNc1cccc(Cl)n1)c1ccc(Cl)cc1	–	–	71.9	–	–	–	49.5	–
COc1cccc(N2CC(O)=C(c3nc4ccccc4c(=O)[nH]3)C2=N)c1	·	·	–	·	–	·	·	·
CCOc1ccc2[nH]cc(C(=O)O)c(=O)c2c1	–	–	50.8	–	–	–	–	–
O=C1N(CCCO)CCC12CCC(c1ccccc1)CC2 (stereo not given)	–	–	·	–	·	–	·	·
C/C(=N\Nc1nc(N)cc(Cl)n1)c1cccc([N+](=O)[O-])c1	–	–	34.1	–	–	–	–	–
SMILES	GC-A act	PLC-gamma1 inh	PfM18AAP inh-1	PLC-beta3 inh	Rce1 inhib	GC-B act	PfM18AAP inh-2	CTSL1 counter
Cc1cc(C)cc(OCC(=O)Nc2nc(-c3cccnc3)cs2)c1	–	–	44	–	–	–	–	–
O=C(NC1CCCCCC1)c1ccc[nH]c1=S	–	–	53	–	–	–	–	–
c1cncc(-c2nc3ccccc3s2)c1	–	–	–	–	–	–	·	·
CN1CCc2c(sc3nc(SCC(=O)NCc4ccco4)n(-c4ccccc4)c(=O)c23)C1	–	–	39	–	–	–	–	–
CC1CCN(c2nc(Cl)nc(Nc3ccc([N+](=O)[O-])cc3)n2)CC1	67	–	–	–	–	–	·	·
COc1ccc(-n2c(CNC(=O)COc3ccc(Cl)cc3)n[nH]c2=S)cc1	–	–	–	–	–	–	·	·
NC(=O)c1c(NC(=S)Nc2ccc(F)cc2)sc2c1CCCC2	–	–	35	–	–	–	–	–
COC(=O)c1ccc2nc(-c3ccc(C)cc3)c(Cc3ccc(C)cc3)n2c1	–	–	·	–	·	50.2	·	·
CCc1ccccc1NC(=O)Nn1cnnc1	–	–	56	–	–	–	38	–
CN(Cc1ccccc1)C(=O)c1cccc(NC(=O)Cc2ccc(NC(=O)C3CCN(C(=O)c4ccccc4)CC3)cc2)c1	–	–	·	–	·	–	·	·
COc1cccc(C(=O)n2ccc3ccc(-c4ccc5ccn(Cc6ccccc6)c5c4)cc32)c1	–	–	·	–	·	–	·	·
CCOC(=O)c1c(/N=C/c2cc(OC)cc([N+](=O)[O-])c2O)sc(C)c1C	–	–	28.1	–	–	–	·	·
CC(=O)NN1C(=O)c2ccccc2NC1c1ccccc1O (stereo not given)	–	–	42	–	–	–	–	–
O=C(NC1CCCCN(Cc2cccc(Cl)c2)C1=O)c1c(F)cccc1F (stereo not given)	–	–	·	–	·	–	·	·
COc1ccc(/C=N/NC(=S)Nc2cccc(C(=O)O)c2)cc1	–	–	30	–	–	–	·	·
COc1ccc(Cn2cc(C(=O)c3ccccc3)c(=O)c3cc(OC)ccc32)cc1	–	–	–	–	–	–	·	·
Cc1cccc(NC(=O)c2ccco2)c1C	–	–	–	–	–	–	·	·
COCCCNC(=S)NNC(=S)Nc1ccc(OC)cc1	–	–	49.2	–	–	–	–	–
C/C(CC(=O)Nc1ccc2ccccc2c1)=N\NC(=O)c1ccc(O)c(O)c1	–	–	68.5	–	–	–	50.4	–
